The values below come from the supplement of paper PMC12636033.

± gives the standard deviation of the averaged measurements. The full ranking holds about 33,000 sequences; the median of “E-score (rank enrichment, -0.5 to 0.5)” is about -0.0043, and the highest 2% start at about 0.24. This excerpt belongs to a sample that is enriched for the highest values.

This assay relates to 2Sp-muMax20 (muMax20 with two 2,6-bis(methyl)pyridine Cys staples). The assay can be described thus: PBM 8-mer E-score (E-score (rank enrichment, -0.5 to 0.5)); higher = stronger preferential binding. The procedure: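 Protein binding microarray (universal PBM chip covering all 10-mers in fixed probe flanks) with chemically synthesized human Max(13-93) bHLH-LZ analogs (not full-length Max) bearing noncanonical residues (hArg, Tha, Aib, Nle at 65) and aromatic Cys staples. Read-out per 8-mer (and its reverse complement): E-score (rank-based enrichment, -0.5 to 0.5) and Z-score of median probe intensity.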
Consider TACAAGAA, for which the “PBM 8-mer E-score” value is 0.213 ± 0.018.
As for ACATATCA, the “PBM 8-mer E-score” value is 0.299 ± 0.0056.
With AGCCGTTA the figure was -0.114 ± 0.018; with AAAAAACT, 0.0474 ± 0.0053; with AAATGCTA, 0.251 ± 0.058.
As to AGGTGGAG, the “PBM 8-mer E-score” value is -0.0381 ± 0.055.
Under ACGTGTAC stands 0.132 ± 0.017; under CCACTTTC, 0.123 ± 0.028; under GCATCCAC, 0.0775 ± 0.049.
Consider CCTCCCAA, for which the “PBM 8-mer E-score” value was determined as 0.0742 ± 0.037.
As for AAGCGCTA, the “PBM 8-mer E-score” value is 0.0638 ± 0.1.
Regarding GAAGGTCA, the “PBM 8-mer E-score” value was -0.106 ± 0.027.
ACAGGACC: the “PBM 8-mer E-score” value is -0.187 ± 0.045.
In the case of CCATCCCG, the “PBM 8-mer E-score” value was found to be -0.00777 ± 0.0093.
For the sequence ATACCCAC, the “PBM 8-mer E-score” value stood at 0.197 ± 0.059.
For the sequence GCTGACCA, the “PBM 8-mer E-score” value worked out at -0.0567 ± 0.026.
With GATATATA the figure was 0.204 ± 0.027.
Under AGTGGGGG stands -0.0461 ± 0.0062; under AAATGGCA, 0.155 ± 0.028.
On to CGTGGAAA, for which the “PBM 8-mer E-score” value stood at 0.257 ± 0.038.
ATGATGTC: the “PBM 8-mer E-score” value came out at 0.14 ± 0.091.
For the sequence GTTGTTTA, the “PBM 8-mer E-score” value was 0.247 ± 0.0077.
As for CCCCCACC, the “PBM 8-mer E-score” value is -0.321 ± 0.032.
Regarding ACCTTCAG, the “PBM 8-mer E-score” value turned out to be 0.0376 ± 0.011.
In the case of GTAATTTA, the “PBM 8-mer E-score” value came out at 0.0251 ± 0.0029.
With CATCTAGC the figure was 0.114 ± 0.045; with AAAAGAAA, 0.0569 ± 0.052; with CAAACATG, 0.157 ± 0.079.
With TATATAGA, the “PBM 8-mer E-score” value was found to be 0.166 ± 0.025.
With TAACTATA the figure was 0.255 ± 0.07; with ATAAATTG, 0.106 ± 0.026.
In the case of CACGCTCG, the “PBM 8-mer E-score” value was 0.245 ± 0.0082.
CATGAGCA: the “PBM 8-mer E-score” value is -0.0267 ± 0.017.
With ACATATAT the figure was 0.309 ± 0.061.
For the sequence ATTATATA, the “PBM 8-mer E-score” value was 0.199 ± 0.014.
On to TCACACAA, for which the “PBM 8-mer E-score” value is 0.238 ± 0.017.
Consider GAGTCAAA, for which the “PBM 8-mer E-score” value amounted to -0.0157 ± 0.11.
GTATAGAC: the “PBM 8-mer E-score” value is 0.121 ± 0.0088.
Take CCTGGATA: the “PBM 8-mer E-score” value came out at -0.0904 ± 0.0036.
Take AAATGTAC: the “PBM 8-mer E-score” value turned out to be 0.296 ± 0.052.
ACCAGCAG: the “PBM 8-mer E-score” value is -0.0797 ± 0.013.
On to GACTTCAA, for which the “PBM 8-mer E-score” value was found to be 0.0921 ± 0.077.
Turning to CCCACCCG, the “PBM 8-mer E-score” value was 0.29 ± 0.03.
Take TCCGATAA: the “PBM 8-mer E-score” value was -0.23 ± 0.14.
Consider AAACAGAC, for which the “PBM 8-mer E-score” value turned out to be 0.143 ± 0.097.
On to CATATTGC, for which the “PBM 8-mer E-score” value was 0.164 ± 0.033.
Regarding ATATAGTA, the “PBM 8-mer E-score” value is 0.231 ± 0.019.
With GGGGAAGA the figure was 0.0842 ± 0.0073; with CAAGGACC, -0.223 ± 0.048; with ATGGTGCG, -0.0695 ± 0.038.
Regarding ACGTGTAG, the “PBM 8-mer E-score” value stood at 0.0238 ± 0.1.
With GTACCATA the figure was -0.00352 ± 0.14.
AATGTTAC: the “PBM 8-mer E-score” value is 0.0165 ± 0.1.
Consider ACCTTATG, for which the “PBM 8-mer E-score” value stood at 0.0929 ± 0.036.
CTGTCATA: the “PBM 8-mer E-score” value was found to be 0.179 ± 0.043.
Turning to GCGTAGGA, the “PBM 8-mer E-score” value is 0.112 ± 0.03.
Under GCTTTGCA stands -0.0268 ± 0.02.
In the case of CTATCTTC, the “PBM 8-mer E-score” value came out at 0.0745 ± 0.024.
With GTATTTTA the figure was 0.0916 ± 0.055; with CACGCGTC, 0.2622 ± 0.0015; with CGGCATGC, 0.154 ± 0.053.
On to ATACTTGG, for which the “PBM 8-mer E-score” value was 0.0935 ± 0.004.
Under TAAATGTA stands 0.281 ± 0.054.
Consider ACATGGGG, for which the “PBM 8-mer E-score” value was determined as 0.246 ± 0.072.
With GCCCCACA the figure was 0.223 ± 0.042; with GATGAATA, 0.201 ± 0.093.
In the case of AAACAATT, the “PBM 8-mer E-score” value was 0.252 ± 0.046.
With AGGCTCAC, the “PBM 8-mer E-score” value was -0.168 ± 0.071.
For CGGGTATA, the “PBM 8-mer E-score” value was determined as 0.0393 ± 0.086.
Regarding GACGTGTA, the “PBM 8-mer E-score” value is -0.0461 ± 0.043.
For ATGACTTC, the “PBM 8-mer E-score” value was found to be 0.112 ± 0.019.
For the sequence GTTGTCTA, the “PBM 8-mer E-score” value worked out at 0.0499 ± 0.064.
For the sequence AAGCTTAT, the “PBM 8-mer E-score” value was 0.25 ± 0.032.
Regarding CCAATCCA, the “PBM 8-mer E-score” value worked out at 0.00702 ± 0.16.
Turning to CATTCACG, the “PBM 8-mer E-score” value is 0.0213 ± 0.074.
For TCACCACA, the “PBM 8-mer E-score” value worked out at 0.209 ± 0.055.
Take CATTATAG: the “PBM 8-mer E-score” value was found to be 0.0091 ± 0.076.
Turning to AGGCGGGA, the “PBM 8-mer E-score” value stood at 0.0612 ± 0.085.
For CATGCATC, the “PBM 8-mer E-score” value was 0.081 ± 0.025.
In the case of GACATGTA, the “PBM 8-mer E-score” value was 0.217 ± 0.066.
Turning to CATACTAA, the “PBM 8-mer E-score” value was 0.1447 ± 0.00064.
For the sequence AGGGTGGA, the “PBM 8-mer E-score” value worked out at -0.0107 ± 0.009.
For ATCCCCAT, the “PBM 8-mer E-score” value was 0.104 ± 0.064.
Under ATATAAAT stands 0.251 ± 0.037; under CGAGAAAA, -0.0823 ± 0.086; under ATTAATCC, 0.0916 ± 0.0058.
With AACACTCC the figure was -0.151 ± 0.012; with AATCACAC, 0.236 ± 0.041; with ATAATCAG, 0.304 ± 0.005.
